The antibiotic and cytotoxicity screens of Wong et al. (2023)
The whole screen tested about 39,000 compounds, of which about 1,500 (3.8%) were called active. The list comes from a sample in which actives are over-represented; it also holds similar structures and randomly drawn compounds.

System: HSkMC (human skeletal muscle cells)
Assay: cytotoxicity call (relative viability < 0.9)
Conditions: 10 µM

Compound	cytotoxicity call
COc1ccc2c3c(n(c2c1)C)[C@@H](CO)N(CC1CCOCC1)C[C@]13CCN(CC1)C(=O)c1cnccn1	inactive
CC(C)NC(=O)N(C)C[C@@H]1Oc2ccc(NS(=O)(=O)c3cn(C)cn3)cc2C(=O)N([C@H](C)CO)C[C@@H]1C	inactive
C[C@H]1CN([C@@H](C)CO)C(=O)c2cc(-c3cccc(C#N)c3)cnc2O[C@@H]1CN(C)C(=O)c1cnccn1	inactive
C[C@@H]1CN([C@H](C)CO)C(=O)Cc2cc(NC(=O)Cc3cn(C)c4ccccc34)ccc2O[C@H]1CN(C)C(=O)Nc1ccc(C(F)(F)F)cc1	inactive
CC(C)NC(=O)Nc1ccc2c(c1)C(=O)N([C@H](C)CO)C[C@H](C)[C@@H](CN(C)S(=O)(=O)c1ccc(F)cc1)O2	inactive
COc1ccc(NC(=O)N(C)C[C@@H]2Oc3c(NC(=O)c4cc(C)nn4C)cccc3C(=O)N([C@H](C)CO)C[C@H]2C)cc1	inactive
C[C@@H]1CCCCO[C@@H](CN(C)C(=O)C2CCCCC2)[C@@H](C)CN([C@@H](C)CO)C(=O)c2cc(NC(=O)CCC(F)(F)F)ccc2O1	inactive
C[C@@H]1CN([C@@H](C)CO)C(=O)c2cc(NC(=O)Nc3ccc4c(c3)OCO4)ccc2O[C@@H]1CN(C)C(=O)Nc1cccc2ccccc12	active
Cc1noc(C)c1NC(=O)Nc1ccc2c(c1)CC(=O)N([C@H](C)CO)C[C@@H](C)[C@@H](CN(C)S(=O)(=O)c1cn(C)cn1)O2	inactive
C[C@@H]1CN([C@H](C)CO)C(=O)c2c(c3ccccc3n2C)-c2ccccc2CO[C@@H]1CN(C)Cc1ccc(C(F)(F)F)cc1	active
CC(C)NC(=O)N(C)C[C@@H]1OCCCC[C@H](C)Oc2ccc(NC(=O)C3CCCCC3)cc2C(=O)N([C@H](C)CO)C[C@@H]1C	inactive
C[C@H](CO)N1C[C@H](C)[C@@H](CN(C)Cc2ccc(C(F)(F)F)cc2)Oc2c(NC(=O)Nc3ccc(F)cc3)cccc2C1=O	inactive
Cc1noc(C)c1NC(=O)N(C)C[C@@H]1Oc2ccc(NC(=O)Cn3cnnn3)cc2C(=O)N([C@@H](C)CO)C[C@@H]1C	inactive
CC(C)NC(=O)Nc1ccc2c(c1)C(=O)N([C@@H](C)CO)C[C@@H](C)[C@H](CN(C)Cc1ccc3c(c1)OCO3)O2	inactive
COc1ccc(-c2cccc(-c3nc(C(=O)NCC(F)(F)F)cc4c3[C@H](CCO)N([S@@](=O)C(C)(C)C)C4)c2)cc1	inactive
C[C@@H]1CN([C@H](C)CO)C(=O)Cc2cc(NC(=O)Nc3ccc4c(c3)OCO4)ccc2O[C@H]1CN(C)Cc1ccc(Cl)c(Cl)c1	inactive
C[C@@H]1CN([C@H](C)CO)C(=O)c2cccc(NS(=O)(=O)c3ccc(Cl)cc3)c2O[C@H]1CN(C)Cc1ccc(-c2ccccc2)cc1	inactive
C[C@H]1CCCCO[C@H](CN(C)C(=O)Nc2cccc3ccccc23)[C@@H](C)CN([C@@H](C)CO)C(=O)c2cc(N(C)C)ccc2O1	inactive
COc1cccc(S(=O)(=O)N(C)C[C@@H]2Oc3ncc(C#CCN(C)C)cc3C(=O)N([C@H](C)CO)C[C@@H]2C)c1	inactive
COc1ccc(NC(=O)N(C)C[C@@H]2Oc3ccc(NC(=O)Nc4ccc(C(F)(F)F)cc4)cc3CC(=O)N([C@@H](C)CO)C[C@@H]2C)cc1	inactive
Cn1c(=O)c2c(nc(SCSc3nc4c(c(=O)n(C)c(=O)n4C)n3C)n2C)n(C)c1=O	inactive

Compound	cytotoxicity call
CC(C)(C)C(=O)OCOP(=O)(OCOC(=O)C(C)(C)C)C(C)(Oc1ccc(O)cc1)P(=O)(OCOC(=O)C(C)(C)C)OCOC(=O)C(C)(C)C	inactive
C[C@H](CO)N1C[C@H](C)[C@H](CN(C)Cc2ccc(C(F)(F)F)cc2)OCc2ccccc2-c2c(n(C)c3ccccc23)C1=O	inactive
COc1ncc(-c2nc(N3CCOCC3)nc3c(CN4CCC(C(C)(C)O)CC4)cc(F)cc23)cc1NS(C)(=O)=O	inactive
C[C@@H]1CCCCO[C@H](CN(C)CC2CC2)[C@H](C)CN([C@H](C)CO)C(=O)c2cc(NC(=O)Nc3ccc(C(F)(F)F)cc3)ccc2O1	active
C[C@H]1CN([C@@H](C)CO)C(=O)c2cccc(NC(=O)Nc3ccccc3)c2O[C@@H]1CN(C)C(=O)Nc1ccc(C(F)(F)F)cc1	inactive
COc1cc(/C=C/C(=O)NCCCNC(=O)/C=C/c2cc(OC)c(OC)c(OC)c2)cc(OC)c1OC	inactive
C[C@@H]1CN([C@@H](C)CO)C(=O)c2cc(NC(=O)Nc3ccc(C(F)(F)F)cc3)ccc2O[C@@H]1CN(C)C(=O)Nc1ccc(C(F)(F)F)cc1	inactive
C[C@H]1CN([C@@H](C)CO)C(=O)c2cc(NS(=O)(=O)c3ccc(Cl)cc3)ccc2O[C@H]1CN(C)Cc1ccc(Oc2ccccc2)cc1	active
C[C@@H]1CN([C@H](C)CO)C(=O)c2cccc(NC(=O)Nc3cccc4ccccc34)c2O[C@H]1CN(C)C(=O)Nc1cccc2ccccc12	active
COc1cccc(C#Cc2ccc3c(c2)O[C@@H](CN(C)C(=O)c2ccccn2)[C@H](C)CN([C@H](C)CO)S3(=O)=O)c1	inactive
Cn1cc(C(F)(F)F)ccc1=S	inactive
C[C@@H]1CN([C@H](C)CO)C(=O)c2cc(NC(=O)C3CCCCC3)ccc2O[C@H]1CN(C)Cc1ccc(Cl)c(Cl)c1	inactive
COC(=O)[C@@H](NC(=O)Cn1cc(COc2ccccc2/C=C(C)/C=C/C(=O)NO)nn1)c1ccccc1	inactive
C=CCOC(=O)[C@H]1[C@@H]2C(=O)O[C@@H](c3ccccc3)[C@@H](c3ccccc3)N2[C@@H](c2ccc(OCCOC(=O)[C@@H]3C[C@@H]4C(=O)N[C@@H](CCCCNC(C)=O)C(=O)N4[C@@H]3c3ccc(O)cc3)cc2)[C@]12C(=O)Nc1ccccc12	inactive
C[C@H]1CN([C@@H](C)CO)C(=O)c2cc(C#CCN(C)C)cnc2O[C@@H]1CN(C)C(=O)Nc1ccccc1F	inactive
CC(C)(N)CO.Cn1c(=O)c2[nH]c(Br)nc2n(C)c1=O	inactive
COc1ccc(S(=O)(=O)N(C)C[C@@H]2Oc3ccc(N(C)C)cc3CC(=O)N([C@H](C)CO)C[C@@H]2C)cc1	active
COc1ccc(S(=O)(=O)N(C)C[C@H]2OCCCC[C@@H](C)Oc3ccc(NC(=O)Nc4ccccc4)cc3C(=O)N([C@@H](C)CO)C[C@@H]2C)cc1	inactive
COc1ccc(C#Cc2cnc3c(c2)C(=O)N([C@@H](C)CO)C[C@H](C)[C@H](CN(C)CC2CCOCC2)O3)cc1	inactive
C[C@@H]1CN([C@@H](C)CO)C(=O)c2c(c3ccccc3n2C)-c2ccccc2CO[C@H]1CN(C)Cc1cccc(C(F)(F)F)c1	inactive
Cc1ccc(S(=O)(=O)Nc2ccc3c(c2)C(=O)N([C@@H](C)CO)C[C@@H](C)[C@@H](CN(C)Cc2ccc(C(F)(F)F)cc2)OCCCC[C@@H](C)O3)cc1	active

Compound	cytotoxicity call
C[C@H](CO)N1C[C@H](C)[C@@H](CN(C)Cc2cccc(C(=O)Nc3ccccc3N)c2)OCc2ccccc2-c2c(n(C)c3ccccc23)C1=O	inactive
C[C@@H]1CN([C@H](C)CO)C(=O)c2cc(NC(=O)Nc3ccc(F)cc3)ccc2O[C@@H]1CN(C)Cc1ccc(C(F)(F)F)cc1	inactive
C[C@@H]1CCCCO[C@@H](CN(C)Cc2ccc(C(F)(F)F)cc2)[C@@H](C)CN([C@@H](C)CO)C(=O)c2cc(NC(=O)Cc3ccccc3)ccc2O1	inactive
C[C@H](CO)N1C[C@H](C)[C@H](CN(C)C(=O)c2ccncc2)OCCCC[C@H](C)Oc2ccc(NS(=O)(=O)c3cn(C)cn3)cc2C1=O	inactive
C[C@@H]1CCCCO[C@@H](CN(C)S(=O)(=O)c2cn(C)cn2)[C@H](C)CN([C@@H](C)CO)C(=O)c2cc(NS(=O)(=O)c3ccc(F)cc3)ccc2O1	inactive
C[C@H]1CN([C@@H](C)CO)C(=O)c2cccc(NS(=O)(=O)c3ccc(Cl)cc3)c2O[C@H]1CN(C)C(=O)Nc1ccc(C(F)(F)F)cc1	active
CC(C)[C@@H](N)c1ncnn1C	inactive
C[C@@H]1CCCCO[C@@H](CN(C)Cc2ccc3c(c2)OCO3)[C@@H](C)CN([C@@H](C)CO)C(=O)c2cc(NC(=O)Nc3cccc4ccccc34)ccc2O1	inactive
CC1CC(OC(=O)C(O)c2ccccc2)CC(C)(C)C1 (configuration not stated)	inactive
C[C@@H]1CN([C@H](C)CO)C(=O)c2cc(NC(=O)Cc3cn(C)c4ccccc34)ccc2O[C@@H]1CN(C)Cc1ccc(C(F)(F)F)cc1	active
C[C@@H]1CN([C@H](C)CO)C(=O)c2c(c3ccccc3n2C)-c2ccccc2CO[C@H]1CN(C)Cc1ccccc1	active
CO[C@@H]1CN(C)C(=O)c2ccc(NC(=O)C3CC3)cc2OC[C@@H](C)N(C(=O)Cc2ccccn2)C[C@@H]1C	inactive
O=C(C[C@@H]1C[C@@H]2c3cc(NS(=O)(=O)c4ccc(F)cc4)ccc3O[C@@H]2[C@H](CO)O1)NCCN1CCCCC1	inactive
COCCOC(=O)N1C(=O)[C@@]2(c3cc(C#CC4=CCCCC4)ccc31)[C@H](C(=O)N1CCc3cc(OC)c(OC)cc3C1)[C@H]1C(=O)O[C@H](c3ccccc3)[C@H](c3ccccc3)N1[C@@H]2c1ccccc1OCCO	active
C[C@H]1CN([C@@H](C)CO)C(=O)c2cc(NS(=O)(=O)c3ccc(Cl)cc3)ccc2O[C@@H]1CN(C)Cc1ccc(Cl)c(Cl)c1	active
CC(C)NC(=O)N(C)C[C@@H]1Oc2ccc(NS(=O)(=O)c3cn(C)cn3)cc2C(=O)N([C@@H](C)CO)C[C@@H]1C	inactive
C1CCN2CC3CC(CN4CCCCC34)C2C1.O=S(=O)(O)O (configuration not stated)	inactive
C[C@@H]1CN([C@H](C)CO)S(=O)(=O)c2ccc(C#Cc3ccncc3)cc2O[C@@H]1CN(C)C(=O)C1CCC1	inactive
COC(=O)c1cccnc1	inactive
C[C@H](CO)N1C[C@H](C)[C@H](CN(C)Cc2ccc(-c3ccccc3)cc2)Oc2ccc(NC(=O)Nc3ccc(C(F)(F)F)cc3)cc2CC1=O	active
